{"source": "paper PMC4336329", "about": "(PLoS ONE, 2015)", "note": "The whole screen tested about 310,000 compounds, of which about 14,000 (4.5%) showed an effect of 50% or more. Effects have a minus sign here. The entries come from a sample that favours strong results as a whole.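 Also: peak tail current of the secondary pulse compared with the same well before compound.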", "data": [{"target": "human ether-à-go-go-related gene (hERG) potassium channel (human, UniProt Q12809)", "sequence (Q12809 whole entry, looked up)": "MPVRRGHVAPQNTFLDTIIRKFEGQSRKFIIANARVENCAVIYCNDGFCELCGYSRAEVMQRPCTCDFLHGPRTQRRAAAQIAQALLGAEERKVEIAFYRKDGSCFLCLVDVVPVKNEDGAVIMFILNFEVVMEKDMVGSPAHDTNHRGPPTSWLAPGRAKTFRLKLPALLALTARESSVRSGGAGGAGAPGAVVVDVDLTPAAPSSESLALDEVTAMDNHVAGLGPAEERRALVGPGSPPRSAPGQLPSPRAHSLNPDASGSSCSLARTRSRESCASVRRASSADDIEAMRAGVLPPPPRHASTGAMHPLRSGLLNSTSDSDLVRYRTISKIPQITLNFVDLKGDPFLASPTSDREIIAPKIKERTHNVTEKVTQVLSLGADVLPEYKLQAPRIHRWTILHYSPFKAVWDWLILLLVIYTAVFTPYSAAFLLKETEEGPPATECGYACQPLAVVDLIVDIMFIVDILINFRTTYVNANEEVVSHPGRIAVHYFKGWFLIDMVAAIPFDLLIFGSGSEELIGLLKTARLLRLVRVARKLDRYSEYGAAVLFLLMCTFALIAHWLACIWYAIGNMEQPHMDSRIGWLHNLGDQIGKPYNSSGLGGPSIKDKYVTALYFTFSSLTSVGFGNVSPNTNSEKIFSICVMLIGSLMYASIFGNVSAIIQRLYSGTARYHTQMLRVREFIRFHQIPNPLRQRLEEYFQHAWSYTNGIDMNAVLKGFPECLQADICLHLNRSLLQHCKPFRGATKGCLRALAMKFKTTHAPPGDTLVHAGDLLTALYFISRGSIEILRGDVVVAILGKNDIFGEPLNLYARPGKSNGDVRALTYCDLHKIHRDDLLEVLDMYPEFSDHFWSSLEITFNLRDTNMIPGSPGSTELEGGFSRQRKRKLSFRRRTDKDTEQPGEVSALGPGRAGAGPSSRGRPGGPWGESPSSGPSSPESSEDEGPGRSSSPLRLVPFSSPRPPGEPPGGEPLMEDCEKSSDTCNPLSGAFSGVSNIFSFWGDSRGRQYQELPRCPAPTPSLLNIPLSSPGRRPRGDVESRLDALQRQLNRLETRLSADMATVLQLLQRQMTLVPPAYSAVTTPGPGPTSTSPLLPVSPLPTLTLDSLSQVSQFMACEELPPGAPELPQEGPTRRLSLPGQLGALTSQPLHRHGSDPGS", "assay": "primary screen, population patch clamp on CHO cells stably expressing hERG; higher = less effect of the substance", "units": {"hERG current change (%, negative = inhibition) at 10uM": "%"}, "values": [{"smiles": "Cc1cc(C)cc(N(C(=O)c2snc(C(N)=O)c2N)C(C(=O)NCC2CCCO2)c2cccs2)c1", "note": "(centres unmarked)", "hERG current change (%, negative = inhibition) at 10uM": -18.7}, {"smiles": "CCOC(=O)C[C@H]1c2ccccc2S(=O)(=O)N1C1CC1", "hERG current change (%, negative = inhibition) at 10uM": 5.78}, {"smiles": "O=C(C1CCCN(Cc2ccccc2[N+](=O)[O-])C1)N1CCCC1.O=C(O)C(=O)O", "note": "(centres unmarked)", "hERG current change (%, negative = inhibition) at 10uM": 11.4}, {"smiles": "Cc1cccc(CNc2ccc(C(CC(N)=O)NC(=O)Cc3cccc4ccccc34)cc2[N+](=O)[O-])c1", "note": "(centres unmarked)", "hERG current change (%, negative = inhibition) at 10uM": 7.02}, {"smiles": "Cc1cccc(NC(=O)CCc2nc3sc4c(c3c(=O)[nH]2)CCCC4)c1", "hERG current change (%, negative = inhibition) at 10uM": 10.8}, {"smiles": "COc1ccc(-c2sc(Nc3ccccc3)n[n+]2-c2ccc(F)cc2)c(C)c1C.[Cl-]", "hERG current change (%, negative = inhibition) at 10uM": -74.5}, {"smiles": "O=C(CNc1ccccc1)Nc1ccc(F)cc1", "hERG current change (%, negative = inhibition) at 10uM": 3.4}, {"smiles": "O=C(NCCN1CCOCC1)c1ccc(Cl)cc1", "hERG current change (%, negative = inhibition) at 10uM": 16}, {"smiles": "COc1ccc(N2CCN(C(=O)c3ccc(CNS(=O)(=O)c4ccc(C)cc4)cc3)CC2)cc1", "hERG current change (%, negative = inhibition) at 10uM": 13.9}, {"smiles": "Cc1cccc(NC(=O)CN2C(=O)S/C(=C\\c3cc(C)n(C)c3C)C2=O)c1", "hERG current change (%, negative = inhibition) at 10uM": -10.7}, {"smiles": "CN(C)S(=O)(=O)c1ccc(N2CCCC2)c(C(=O)NCc2ccc(Cl)cc2)c1", "hERG current change (%, negative = inhibition) at 10uM": -68.5}, {"smiles": "CCCc1ccc(OCC(O)CN2CCN(C(=O)OCC)CC2)cc1.Cl", "note": "(centres unmarked)", "hERG current change (%, negative = inhibition) at 10uM": -52.2}, {"smiles": "NC(=O)CCN(C1CCCCC1)S(=O)(=O)c1cccc2nsnc12", "hERG current change (%, negative = inhibition) at 10uM": 10.5}, {"smiles": "COc1cc(C(=O)OCC(=O)Nc2cccc(S(=O)(=O)N3CCOCC3)c2)ccc1OCC(C)C", "hERG current change (%, negative = inhibition) at 10uM": 18.3}, {"smiles": "Cc1cc(C)cc(N(C(=O)C(F)(F)F)C(C(=O)NC2CCCCC2)c2cccs2)c1", "note": "(centres unmarked)", "hERG current change (%, negative = inhibition) at 10uM": -7.03}, {"smiles": "Cc1ccc(-c2sc(-c3ccccc3)nc2CC(=O)Nc2ccccc2F)cc1", "hERG current change (%, negative = inhibition) at 10uM": 6.09}, {"smiles": "Cc1cc(N2CCN(C)CC2)nc2ccc(NC(=S)NCCCN3CCc4ccccc4C3)cc12", "hERG current change (%, negative = inhibition) at 10uM": -26.5}, {"smiles": "Cc1cccc(NS(=O)(=O)c2c(C)nc3scc(C)n3c2=O)c1", "hERG current change (%, negative = inhibition) at 10uM": -65.2}, {"smiles": "Cc1c(Cl)cccc1N1CC(C)(C)C1=O", "hERG current change (%, negative = inhibition) at 10uM": -2.95}, {"smiles": "CCCCn1c(N)c(N(CC(C)C)C(=O)c2ccc(S(=O)(=O)N3CCCCCC3)cc2)c(=O)[nH]c1=O", "hERG current change (%, negative = inhibition) at 10uM": 9.58}, {"smiles": "COc1ccc(CCNC(=O)c2ccc(-c3cccc([N+](=O)[O-])c3)o2)cc1OC", "hERG current change (%, negative = inhibition) at 10uM": -26.7}, {"smiles": "Cc1noc(/C=C/N(C)C)c1S(=O)(=O)N1CCc2ccccc21", "hERG current change (%, negative = inhibition) at 10uM": -18.6}, {"smiles": "COC(=O)C1=C(C)Nc2nnnn2C1c1ccccc1Cl", "note": "(centres unmarked)", "hERG current change (%, negative = inhibition) at 10uM": -2.51}, {"smiles": "COCCn1c(SCC(=O)c2ccccc2)nc2ccccc2c1=O", "hERG current change (%, negative = inhibition) at 10uM": -12.4}, {"smiles": "O=[N+]([O-])c1ccc(Cl)cc1NCCCN1CCOCC1", "hERG current change (%, negative = inhibition) at 10uM": 0.725}, {"smiles": "CCC(=O)c1cn(Cc2ccccc2)c2ccccc12", "hERG current change (%, negative = inhibition) at 10uM": -7.05}, {"smiles": "Cc1cc(C)n(Cc2ccc(Cl)cc2Cl)c(=O)c1S(=O)(=O)c1ccccc1", "hERG current change (%, negative = inhibition) at 10uM": 14.7}, {"smiles": "COc1ccc(C)cc1S(=O)(=O)NCC(c1ccco1)N1CCc2ccccc2C1", "note": "(centres unmarked)", "hERG current change (%, negative = inhibition) at 10uM": -62.8}, {"smiles": "CSCCC(NC(=O)c1ccco1)C(=O)N(C)CC(=O)Nc1c(Cl)cccc1Cl", "note": "(centres unmarked)", "hERG current change (%, negative = inhibition) at 10uM": 11.8}, {"smiles": "O=C(c1cccc(C(F)(F)F)c1)C1CCCN(Cc2cccn2-c2ncccn2)C1", "note": "(centres unmarked)", "hERG current change (%, negative = inhibition) at 10uM": -95.7}, {"smiles": "COc1ccc(CN2CCC(C(=O)c3cccc(Cl)c3)CC2)cc1", "hERG current change (%, negative = inhibition) at 10uM": -78.7}, {"smiles": "O=C(CN1CCN(Cc2ccccc2)CC1)N/N=C/c1cccs1", "hERG current change (%, negative = inhibition) at 10uM": -22.9}, {"smiles": "O=C(COc1cc2oc(=O)c3c(c2cc1Cl)CCC3)NCC1CCC(C(=O)O)CC1", "note": "(centres unmarked)", "hERG current change (%, negative = inhibition) at 10uM": 5.36}, {"smiles": "Cc1sc2nc(C(C)C)nc(SCC(=O)N3CCN(C(=O)c4ccco4)CC3)c2c1C", "hERG current change (%, negative = inhibition) at 10uM": -72.3}, {"smiles": "CCOC(=O)c1c(NC(=O)COC(=O)c2ccc([N+](=O)[O-])cc2)sc(C(=O)N(C)C)c1C", "hERG current change (%, negative = inhibition) at 10uM": -8.65}, {"smiles": "CCCCNC(=S)N(C)/N=C/c1ccc2c(c1)OCO2", "hERG current change (%, negative = inhibition) at 10uM": -50.1}, {"smiles": "C/C(=N\\Nc1ccc([N+](=O)[O-])cc1)c1ccc(N2CCOCC2)cc1", "hERG current change (%, negative = inhibition) at 10uM": 4.46}, {"smiles": "Cn1nc(C(F)(F)F)c(-c2ccc(Br)cc2)c1NC(=O)Nc1ccc(F)cc1F", "hERG current change (%, negative = inhibition) at 10uM": 13}, {"smiles": "N#Cc1c(NC(=O)CSc2ncccn2)oc(-c2ccccc2)c1-c1ccccc1", "hERG current change (%, negative = inhibition) at 10uM": 25.2}, {"smiles": "O=C1N=C(N2CCN(c3ccccc3)CC2)S/C1=C/c1cccs1", "hERG current change (%, negative = inhibition) at 10uM": -49.3}, {"smiles": "O=C(COc1cccnc1[N+](=O)[O-])Nc1ccc2c(c1)OCO2", "hERG current change (%, negative = inhibition) at 10uM": 6.1}, {"smiles": "O=C(NCc1ccco1)C1CCN(c2ccc(S(=O)(=O)N3CCOCC3)cc2[N+](=O)[O-])CC1", "hERG current change (%, negative = inhibition) at 10uM": -70}, {"smiles": "Cc1ccc2c(c1)S/C(=C\\c1cccc[n+]1C)N2CCO.[I-]", "hERG current change (%, negative = inhibition) at 10uM": -0.805}, {"smiles": "CCOC(=O)Cn1ncc2c(=O)oc3ccccc3c21", "hERG current change (%, negative = inhibition) at 10uM": -0.743}, {"smiles": "CNCCc1c[nH]c2ccccc12", "hERG current change (%, negative = inhibition) at 10uM": 6.05}, {"smiles": "COc1ccc(CCNC(=O)CSc2nc(N)cc(=O)[nH]2)cc1OC", "hERG current change (%, negative = inhibition) at 10uM": 29.6}, {"smiles": "CN(C)C1=NC[C@H](Cc2ccccc2)N1CC1CCCCCC1", "hERG current change (%, negative = inhibition) at 10uM": -27.8}, {"smiles": "Cc1cccc(N2CCN(C(=O)C3CCCN(S(=O)(=O)c4c(C)noc4C)C3)CC2)c1C", "note": "(centres unmarked)", "hERG current change (%, negative = inhibition) at 10uM": -22.3}, {"smiles": "CCC1Oc2ccccc2N(CC(=O)NCCC2=CCCCC2)C1=O", "note": "(centres unmarked)", "hERG current change (%, negative = inhibition) at 10uM": 3.64}, {"smiles": "CC(=O)Nc1ccccc1OC(=O)N(C)C", "hERG current change (%, negative = inhibition) at 10uM": 2.41}, {"smiles": "O=C(O)C(=O)O.c1ccc(COc2ccc(OCCN3CCCC3)cc2)cc1", "hERG current change (%, negative = inhibition) at 10uM": -60.3}, {"smiles": "CN(C)CC1CCCCC1OC(=O)c1ccc(S(=O)(=O)N(C)c2ccccc2)cc1", "note": "(centres unmarked)", "hERG current change (%, negative = inhibition) at 10uM": 17.8}, {"smiles": "O=C(CN1CCN(Cc2ccc3c(c2)OCO3)CC1)Nc1ccc(N2CCOCC2)cc1", "hERG current change (%, negative = inhibition) at 10uM": -6.54}, {"smiles": "COc1ccc(CC2(CO)CCN(C(=O)NCc3ccccc3)CC2)cc1", "hERG current change (%, negative = inhibition) at 10uM": -2.8}, {"smiles": "O=C(NCC(=O)N1CCC2(CC1)NCCc1[nH]cnc12)c1ccc2ccccc2c1", "hERG current change (%, negative = inhibition) at 10uM": 11.7}, {"smiles": "O=C(CCCN1C(=O)/C(=C/c2ccccc2Cl)SC1=S)NNC(=O)c1ccccc1Cl", "hERG current change (%, negative = inhibition) at 10uM": 29.8}, {"smiles": "COc1ccc(-c2nc(C(=O)NCCCN3CCOCC3)cc3c2[nH]c2ccccc23)cc1OC", "hERG current change (%, negative = inhibition) at 10uM": -72.2}, {"smiles": "CC(=O)c1cccc(NC(=S)NC(=O)c2ccc(C)cc2)c1", "hERG current change (%, negative = inhibition) at 10uM": 22.4}, {"smiles": "CCOc1cc(/C=N/NS(=O)(=O)c2ccc(OC)cc2)ccc1OCCN1CCOCC1", "hERG current change (%, negative = inhibition) at 10uM": -53.8}]}]}
